POLB inh: inhibitors of human DNA polymerase beta; Potency, µM (doses to about 114 µM), hits mostly inhibitors; Pol beta primer extension/strand displacement, fluorescence kinetic; P06746; actives 1.3% (n = 340,000)
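Curves were derived by four-parameter Hill fits of normalized qHTS data. The kinetic fluorescent primer-extension read was taken at 0 and 10 min after 50 nM substrate, following a 15 min room-temperature preincubation of 10 nM enzyme with compounds.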
POLH inh: DNA polymerase eta (human) inhibition | Q9Y253 | recombinant Pol eta, fluorescent DNA replication assay | Potency, µM (highest dose often 114 µM), usual class: inhibitors | actives 1.2% (n = 390,000) | AID 588591
Target sequence (Q9Y253 whole entry, looked up): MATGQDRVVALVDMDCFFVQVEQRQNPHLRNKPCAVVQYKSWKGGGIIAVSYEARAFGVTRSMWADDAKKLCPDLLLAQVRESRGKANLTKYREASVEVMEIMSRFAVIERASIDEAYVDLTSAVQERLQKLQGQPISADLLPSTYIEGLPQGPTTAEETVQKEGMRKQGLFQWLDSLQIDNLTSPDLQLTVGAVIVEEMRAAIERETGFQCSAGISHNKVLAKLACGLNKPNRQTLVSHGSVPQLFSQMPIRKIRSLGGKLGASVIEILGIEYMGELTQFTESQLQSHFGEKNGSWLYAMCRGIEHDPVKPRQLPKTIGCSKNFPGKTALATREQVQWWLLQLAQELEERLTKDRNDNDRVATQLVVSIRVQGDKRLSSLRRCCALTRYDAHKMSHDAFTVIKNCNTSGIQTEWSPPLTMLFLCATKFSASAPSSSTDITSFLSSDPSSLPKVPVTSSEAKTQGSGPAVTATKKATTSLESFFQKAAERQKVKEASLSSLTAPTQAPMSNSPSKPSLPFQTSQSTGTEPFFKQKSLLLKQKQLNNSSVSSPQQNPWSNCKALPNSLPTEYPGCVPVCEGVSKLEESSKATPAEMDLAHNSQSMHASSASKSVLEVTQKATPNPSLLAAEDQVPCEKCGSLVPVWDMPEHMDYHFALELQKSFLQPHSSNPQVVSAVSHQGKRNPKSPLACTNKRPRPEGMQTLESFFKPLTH
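Pol eta at 10 nM preincubated with compounds 15 min at room temperature; reaction started with fluorescent substrate (50 nM final) and read kinetically at 0 and 10 min.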
POLI inh: blocks human DNA polymerase iota activity; actives 1% (n = 390,000); Q9UNA4; AID 588590; Pol iota fluorescent replication assay, 10 min; Potency, µM (highest dose often 115 µM), most hits filed as inhibitors
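Pol iota at 10 nM preincubated 15 min with compounds at room temperature; reaction started with fluorescent substrate, 50 nM final. Fluorescence read kinetically at 0 and 10 min; buffer-only wells as negative control.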
POLK inh: DNA polymerase kappa (human) inhibition; Q9UBT6; actives 0.53% (n = 400,000); purified Pol kappa, fluorescent DNA synthesis assay, 10 min; AID 588579; Potency, µM (titrated, usually from 107 µM), hits mostly inhibitors
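Here, compound and 10 nM enzyme are combined for 15 min at room temperature; adding 50 nM substrate (final) starts DNA synthesis, tracked by fluorescence at 0 and 10 min against buffer-only wells.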
PI5P4K alpha inh: blocks human PI5P4K alpha kinase activity; P48426; PI5P4Kalpha enzyme, ADP-Glo luminescence, 60 min; stronger effect = lower value; max response, %; actives 1.2% (n = 330,000); active means max response of -50% or lower; inconclusive means between -30% and -50%; inactive means -30% or higher; further: value at the top dose of about 77 µM
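Controls without substrate or without enzyme flank wells where PI5P4Kalpha converts substrate using 5 microM ATP (final). Incubation lasts 60 minutes at room temperature; ADP formed is read by ADP-Glo luminescence.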
WRN inhibitor: inhibitors of human WRN helicase. Potency, µM (series often up to 114 µM), actives largely listed as inhibitors. Q14191. actives 0.46% (n = 360,000). WRN helicase unwinding, fluorescent forked duplex, kinetic; further: nearly all actives have a fitted effect of over 55% in size
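Enzyme (20 nM final) and test compound sit together 15 min at room temperature before substrate addition. Substrate is a single-forked duplex oligonucleotide (100 nM) labelled with fluorophore and quencher, with 2 mM ATP; helicase unwinding raises red fluorescence, read kinetically.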
Hits are given with their value; n = inactive; u = inconclusive; x = not tested or not shown; [ ] = another dose, or the depositor's remark. Only some compounds are listed: those with a hit (about 2.8% of all), similar ones and a draw of the others. Unless noted, the call rests on the fitted dose curve; in most records, active means well fitted curve in the direction sought with a large enough effect; inconclusive means small, poorly fitted or top-dose-only effect, or another doubt; inactive means no such curve, though single readings can be large; an effect the other way counts as inactive or inconclusive.

SMILES | POLB inh | POLH inh | POLI inh | POLK inh | PI5P4K alpha inh | WRN inhibitor
Cc1ccc(S(=O)(=O)Oc2cccc(/C=N/Nc3ccc(C(=O)O)cc3)c2)cc1 | n | 79µM | n | n | n | n
O=C1CC(c2ccco2)CC(O)=C1C=Nc1cc(Cl)cc(Cl)c1 (stereo unspecified) | 40µM | u | u | 71µM | n | u
N=c1oc2cc(O)ccc2cc1C(=O)Nc1ccc(Cl)cc1 | n | 79µM | n | n | n | n
CCCCCCn1c(=O)[nH]c2nc3cc(N)ccc3nc2c1=O | 10µM | n | n | n | u | n
CC(=O)c1ccc(NC2=C(N3CCOCC3)C(=O)c3ccccc3C2=O)cc1 | n | n | u | n | x | n
Cc1cccc(N2C(=O)N3[C@@H]4c5ccccc5OC[C@@H]4[C@@H](c4ccccc4)[C@@]3(C)C2=O)c1 | n | n | u | n | n | n
CCCCOC(=O)C1=C(C)NC(=O)NC1c1cccc([N+](=O)[O-])c1 (stereo unspecified) | n | n | n | n | n | n
Cc1cc(-c2ccccc2)nc2c(Br)c(C(=O)O)nn12 | x | 7.9µM | 11µM | 79µM | u | u
Cc1oc2c(cc(NS(=O)(=O)c3ccc(Cl)cc3)c3ccccc32)c1C(=O)O | n | 50µM | n | n | n | n
Cc1cc(C)cc(Nc2nc3c(S(=O)(=O)c4cccc(Cl)c4)nnn3c3ccsc23)c1 | n | n | n | n | x | x
CC(=O)Nc1cc(-c2cccc(C(=O)NCCN(C)C)c2)cn2c(-c3cccc(C(F)(F)F)c3)cnc12 | x | x | x | x | u | 79µM
COc1ccc(C=NNc2ccc(S(=O)(=O)Nc3ccccc3C(=O)O)cc2[N+](=O)[O-])c(OC)c1 | x | 50.1µM | u | u | -70.2 | u
CCCC[C@@H]1CCCO[C@@](C(=O)NCc2ccc(C)o2)(C(F)(F)F)C1 | x | n | n | n | -54.0 | n
Cc1[nH]c(=O)nc(SCc2cccc(Cl)c2)c1C#N | 71µM | n | n | n | n | u
COc1ccc(S(=O)(=O)Cc2ccc(C(=O)N3CCN(Cc4ccccc4)CC3)o2)cc1 | n | n | n | n | n | n
COc1cc(N=c2ssnc2Cl)cc(OC)c1OC | n | n | u | n | -68.7 | 56.2µM
CC1(C(=O)NC2CCCCC2)CCC(=O)N1CCOc1ccccc1 (stereo unspecified) | x | x | x | x | n | n
COc1ccc(NS(=O)(=O)c2ccc(O)c(NC(=O)c3cc4c(C)nn(-c5ccc(F)cc5)c4s3)c2)cc1 | 10µM | 20µM | 28µM | u | n | u
CCC(Sc1ccc2nnc(-c3cccnc3)n2n1)C(=O)O (stereo unspecified) | n | n | u | n | -58 | n
CSc1ccc(C(c2c(C(=O)O)[nH]c3ccccc23)c2c(C(=O)O)[nH]c3ccccc23)cc1 | n | 79µM | u | u | n | n[11.6 µM]
CC(C)CCOc1ccc(Oc2nc(N(C)C)nc(N(C)C)n2)nn1 | n | n | n | n | x | x
CCCC(=O)NC(=S)Nc1sc2c(c1C(N)=O)CCC2 | n | n | n | n | u | n
CCOc1cc(-c2cc(-c3ccc(C)o3)nc(N)c2C#N)ccc1O | n | n | n | n | -55 | n
C#CCOCCOCCOCCNc1nc(N2CCN(C(=O)CCCCCCCCCCNC(=O)Cn3cc(C[C@@H](C)O)nn3)CC2)nc(N2CCN(C(=O)CCCCCCCCCCNC(=O)[C@H](CCCCN)n3cc(CCCC(=O)O)nn3)CC2)n1 | x | n | n | n | n | n
Cc1ccc(NC(=O)CN(Cc2ccccc2)S(=O)(=O)c2ccc3nc(C)sc3c2)c(C)c1 | n | n | n | n | x | x
SMILES | POLB inh | POLH inh | POLI inh | POLK inh | PI5P4K alpha inh | WRN inhibitor
O=C1N/C(=N/NC(=O)c2cccc3ccccc23)S/C1=C\c1ccccc1OCc1ccccc1 | 50µM | 22µM | 28µM | 50µM | -55 | 56µM
COc1ccccc1N1CCN(C2CCCN(C(=O)c3cccc(-c4ccco4)c3)C2)CC1 (stereo unspecified) | n | n | n | n | n | n
CCOC(=O)C(CC)Sc1ccc2nnc(-c3ccc(F)cc3)n2n1 (stereo unspecified) | x | x | n | n | x | x
CC1=C(C(=O)OCc2ccccc2)C(c2ccc(C#N)cc2)NC(=O)N1CCCC(=O)O (stereo unspecified) | n | n | n | n | -90 | n
O=C(N/N=C/C=C/c1ccc2c(c1)OCO2)c1ccc([N+](=O)[O-])cc1 | n | n | n | n | x | n
COCCn1cnc2c1c(=O)n(Cc1ccc(C#N)cc1)c(=O)n2Cc1ccccc1 | n | n | n | n | n | n
Cc1scc(CN2CCN(c3ccccc3F)CC2)c1C | n | n | n | n | x | x
CCCCn1c(C)cc2c(c1=O)C1O[C@](c3ccsc3)(Cc3cc(OC)c(OC)cc31)O2 | n[22.9 µM] | x | x | x | x | x
CCCCOc1ccc(/C(O)=C2/C(=O)C(=O)N(CCCOC)C2c2ccncc2)cc1 (stereo unspecified) | n | n | n | n | n | n
CCc1cc2cc(C(=O)Nc3ccc(F)cc3)sc2s1 | 56.2µM | u | u | n | n | n
NC(=S)NNc1cccc2cccnc12 | n | n | 11µM | n | n | u
Cc1nc2oc3c(NCc4ccccc4)ncnc3c2c2c1COC(C)(C)C2 | n | 14µM | n | n | n | n
CS(=O)(=O)Nc1cccc(S(=O)(=O)N2CCN(C(=O)c3ccccc3)CC2)c1 | n | n | n | n | n | n
O=C(O)C1C2C=CC(C2)C1C(=O)Nc1ccccc1Br (stereo unspecified) | 89µM | u | n | n | n | n[11.6 µM]
O=C(CSCc1cc(=O)n2nc(C3CC3)sc2n1)Nc1ccccc1Cl | n | n | n | n | n | n
CSC1=NSC2=NC(=O)/C(=C\c3ccc(OC(=O)c4ccco4)cc3)C(=N)N12 | n | u | u | n | -53 | u
COc1ccc(C2=CC(=O)C[C@H](c3ccc(OC)cc3)C2)cc1 | x | n | n | n | n | n
CC1(C)CC(=O)C2=C(C1)OC1=C(C(=O)CC(C)(C)C1)C2(C)C | n | x | x | x | x | x
Cc1ccc(O)c(C=Nc2cc(C)ccc2O)c1 | n | n | n | n | n | n
Cc1ccc(OCC(=O)NNC(=O)c2cc3ccccc3o2)cc1C | 28.2µM | u | u | u | n | n
Cc1ccc(C)c(-n2c(CCC(=O)O)ccc2-c2ccc(Cl)cc2)c1 | 7.9µM | n | n | n | x | x
Cc1cc(C)c2nc(N3C(=O)C(O)=C(C(=O)c4ccco4)C3c3ccc(O)cc3)sc2c1 (stereo unspecified) | x | u | u | n | -65 | n
CC1(C)CC(=O)C(C(=O)/C=C/c2ccco2)C(=O)C1 | 11µM | n | n | n | u | n
CCCC(=O)Nc1ccc(N2CCCCC2)cc1 | n | n | n | n | n | n
COc1cc(/C=N\NC(=O)c2sc(N)nc2C)cc(OC)c1OC | 28µM | u | 7.1µM | u | n | n
C=CCn1c(N)c(C(=O)NCc2ccco2)sc1=S | n | n | n | n | x | n
Cc1ccccc1OCC(=O)Nc1cccc(C(=O)O)c1 | n | n | n | n | n | n
Cc1cccc(C(=O)NNC(=O)c2cc3cc4ccccc4nc3s2)c1 | n | u | n | n | n | n
Cc1cn(C)c(CC(=O)N2CCN(c3cccc(C(F)(F)F)c3)CC2)c1C(=O)O | n | n | 89µM | n | x | x
Cc1sc2nc(CN3CCCC3)nc(NCc3ccncc3)c2c1C | n | n | n | n | n | n
